Bioassay records deposited in PubChem by National Center for Advancing Translational Sciences (NCATS).
Compounds with a hit are over-represented: about 19% of the library has one in this group of screens.
KB-V1 MDR tox = KB-V1 MDR subline cytotoxicity. KB-V1 MDR cells viability, CellTiter-Glo, 72 h. 400,000 tested, 3.4% active. Potency, µM (highest dose often 46.1 µM), hits mostly cytotoxic; further: nearly all actives have a fitted effect of over 60% in size
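KB-V1 cells (P-gp-expressing MDR subline of KB-3-1) in phenol-red-free DMEM with 10% FBS were exposed to library compounds over a concentration series for 72 h at 37 degrees C. Viability read by CellTiter-Glo luminescence; concentration-effect curves fitted after normalization.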
KB-3-1 tox = KB-3-1 parental cell cytotoxicity; KB-3-1 viability, CellTiter-Glo ATP luminescence, 72 h; Potency, µM (doses to about 46.1 µM), usual class: cytotoxic; 400,000 tested, 1.4% active; further: nearly all actives have a fitted effect of over 60% in size
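Parental KB-3-1 viability, qHTS format: 72 h compound exposure, 37 °C; CellTiter-Glo; media-only wells and DMSO plates as controls; concentration-effect fits on corrected data.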
HT1080 IDH1KD tx = kills HT-1080 cells with IDH1 knockdown | HT-1080 IDH1 knockdown viability, ATP luminescence, 48 h | Potency, µM (highest dose often 46.1 µM), for inactives: at the highest dose activity, negative = toxicity, hits mostly cytotoxic | 360,000 tested, 2% active | AID 686971;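 further: 0% = DMSO wells and -100% = cell-free medium wells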
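IDH1KD HT-1080 cells, 750/well, RPMI + 5% FBS; compound pinned after 2 h settling; 48 h, 37 °C; CellTiter-Glo luminescence; % activity normalised to DMSO and no-cell wells; curves fitted, classed by r2 and efficacy.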
TDP1 cell noCPT = qHTS for Inhibitors of human tyrosyl-DNA phosphodiesterase 1 (TDP1): qHTS in cells in absence of CPT; AID 686978, 2013; 420,000 tested, 15% active; Potency, µM (series often up to 46.2 µM), for inactives: at the top dose activity change, negative = growth inhibition, actives largely listed as inhibitors; DT40 Tdp1-/- hTDP1 cells, no CPT, ATP luminescence, 48 h; further: nearly all actives have a fitted effect of over 55% in size
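Chicken DT40 Tdp1-/- cells stably complemented with human TDP1 were seeded at 400 cells/well with DMSO in place of 20 nM camptothecin. After compound pinning, cells grew at least 48 hr at 37 °C; viability read by CellTiter-Glo luminescence.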
HT1080NT lethal = kills 2HG-producing HT-1080-NT fibrosarcoma cells; Potency, µM (titrated, usually from 46.1 µM), for inactives: top-dose activity, negative = less viability, actives largely listed as cytotoxic; AID 686970; HT-1080-NT fibrosarcoma viability, CellTiter-Glo ATP luminescence, 48 h; 360,000 tested, 1.6% active;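 further: NT is the 2HG producing partner of a matched IDH1 knockdown line; 0% = DMSO-treated cells and -100% = media-only wells without cells; nearly all actives have a fitted effect of over 55% in size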
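Compounds were tested in concentration-response format on HT-1080-NT cells for 48 hours at 37 degrees C. Cell viability came from CellTiter-Glo luminescence; curves were classified by r2, response magnitude and activity.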
DT40 TDP1 CPT = growth inhibition of DT40 Tdp1-/-;hTDP1 cells with camptothecin (screen for TDP1 inhibitors); Potency, µM (highest dose often 46.2 µM), inactives show at the top dose activity change, negative = growth inhibition, hits mostly inhibitors; chicken DT40 Tdp1-/-;hTDP1 cells + 20 nM CPT, ATP luminescence, 48 h; 420,000 tested, 12% active; further: nearly all actives have a fitted effect of over 55% in size
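Chicken DT40 Tdp1-/- cells stably complemented with human TDP1 were seeded at 400 cells/well in medium containing 20 nM camptothecin, exposed to pin-transferred compounds, and grown at 37 °C for at least 48 hr. Viability was read as ATP luminescence.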
Active calls of the source: *; i = inactive; u = inconclusive; x = no result given; [ ] = dose if it differs, or a comment. The call rests on the fitted dose curve; in most records, active means well fitted curve in the direction sought with a large enough effect; inconclusive means small, poorly fitted or top-dose-only effect, or another doubt; inactive means no such curve, though single readings can be large; an effect the other way counts as inactive or inconclusive. Unless noted, on the % scale 0 is the no-effect control and ±100 the full control effect; potency means the concentration at half of the fitted maximal effect.

SMILES	KB-V1 MDR tox	KB-3-1 tox	HT1080 IDH1KD tx	TDP1 cell noCPT	HT1080NT lethal	DT40 TDP1 CPT
Cc1cccc(NC(=O)CC2Nc3cccc4cccc(c34)NC2=O)c1 (stereo not given)	i	i	u	u	u	16µM*
COc1ccc(/C=N/Nc2cc(N3CCOCC3)ncn2)c(OC)c1	u	i	0%	-21%	10%	4%
COc1ccc(CCC(=O)Nc2cccc(S(=O)(=O)N3CCOCC3)c2)cc1OC	i	i	-5%	u	8%	15µM*
Cn1c(SCc2cccnc2)nc2c(c1=O)SCC2	u	i	-4%	8%	-3%	-3%
Cc1ccccc1-n1ncc2c(SCC(=O)N3c4ccccc4CC3C)ncnc21 (stereo not given)	9.2µM*	i	u	20µM*	u	29µM*
O=C(Nc1ccnc(=O)[nH]1)c1sc2ccccc2c1Cl	i	i	9%	-16%	17%	15µM*
CC(=O)N(c1ccccc1)c1ccccc1[N+](=O)[O-]	i	i	0%	26µM*	8%	u
CN(C)c1ccc(C(CNC(=O)c2ccccc2Cl)N2CCc3ccccc32)cc1 (stereo not given)	i	i	x	u	x	u
CCCOc1cccc(-c2nnc(NC(=O)c3ccco3)s2)c1	u	u	0%	21µM*	-5%	u
O=C(c1ccc2c(c1)OCCO2)N1CCN(c2ncc(C(F)(F)F)cc2Cl)CC1	i	i	-10%	16µM*	-6%	u
CCN1CCN(C(=O)CN2C(=O)COc3ccc(C)cc32)CC1	i	i	15%	-12%	14%	6%
CCN1C[C@@H]2[C@@H]3C(=O)N(Cc4ccccc4)C(=O)[C@@H]3[C@](Cc3ccccc3)(C1=O)N2C(=O)c1ccc(Cl)c(Cl)c1	18µM*	u	2%	u	-3%	u
Cc1ccc(NS(=O)(=O)c2cc(NC(=O)c3ccc4c(c3)NC(=O)CS4)ccc2Cl)c(C)c1	u	u	u	26µM*	u	u
COC(=O)C1CCCN1S(=O)(=O)c1ccc([N+](=O)[O-])cc1 (stereo not given)	i	i	8%	14%	0%	-25%
O=C(CC1SC(=Nc2cccc3ccccc23)N(Cc2ccccn2)C1=O)Nc1ccccc1Br (stereo not given)	16µM*	u	-24%	2.3µM*	-14%	4.6µM*
COc1ccccc1OCC(=O)NC1CCCc2ccccc21 (stereo not given)	i	i	-1%	u	-11%	-28%
Cc1ccccc1CN1C(=O)c2ccccc2C1c1nnnn1-c1ccc2c(c1)OCCO2 (stereo not given)	5.8µM*	2.9µM*	3.3µM*	4.1µM*	3.7µM*	5.2µM*
O=c1[nH]c(=O)n2ncnc2[nH]1	i	i	1%	-16%	1%	-14%
CN1CCN(C(=O)C2CCN(S(=O)(=O)c3ccc4c(c3)oc(=O)n4C)CC2)CC1	i	i	0%	-1%	-1%	-7%
O=C1NC(=O)/C(=C/c2ccccn2)S1	i	i	-2%	-19%	1%	2%
C#CCNC(=O)C[C@@H]1C[C@@]2(C(=O)OC)CCCCC=C2N(Cc2ccc3c(c2)OCO3)C1=O	i	i	-3%	u	1%	-2%
O=C(C[n+]1ccncc1)c1ccc(Br)cc1	i	i	x	u	x	u
CCC(=O)c1c[nH]c(C(=O)N2CCN(c3ccccc3)CC2)c1	i	i	1%	-14%	-6%	10%
O=C(O)CCC(=O)Nc1ccc(C(=O)OCC(=O)c2ccc(Cl)cc2Cl)cc1	i	u	-1%	-7%	23%	-1%
O=C(CSc1nccn1Cc1ccco1)Nc1ccc(OC(F)(F)F)cc1	x	x	x	-30%	x	u
